LASV entry inh – qHTS for Inhibitors of binding or entry into cells for Lassa Virus | Lassa virus pseudotyped entry inhibition, cell-based qHTS | Potency, µM (titrated, usually from 49.2 µM), for the others: at the highest dose activity change, negative = inhibition, hits mostly inhibitors | 18,000 tested, 4.1% active
Marburg entry – qHTS for Inhibitors of binding or entry into cells for Marburg Virus; 18,000 tested, 6.5% active; AID 720532, 2013; Marburg virus pseudotype entry/binding inhibition, cell-based; Potency, µM (titrated, usually from 49.2 µM), for inactives: at the top dose activity change, negative = inhibition, actives largely listed as inhibitors
Starred values were filed as active, the others as inactive; ? = inconclusive; . = not tested or not shown; ! = a repeat was not active; [ ] = dose if it differs, or a comment. Shown are actives, neighbours in structure and some others; about 8.6% of the full set was active somewhere. The call rests on the fitted dose curve; tested in HEK293 cells. On the % scale 0 is the no-effect control and ±100 the full control effect; potency means the concentration at half of the fitted maximal effect.

SMILES | LASV entry inh | Marburg entry
C[C@@]12CC[C@@H]3c4ccc(O)cc4C[C@H](CCCCCCCCCS(=O)CCCC(F)(F)C(F)(F)F)[C@H]3[C@@H]1CC[C@@H]2O (stereo partly drawn) | ? | 11%
CC(=O)[C@H](CC(C)C)NC(=O)[C@@H](CC(C)C)NC(=O)[C@H](CC(C)C)NC(=O)OCc1ccccc1 | 0.32µM* | -87%
CCN1C(=NCc2cccc(C(F)(F)F)c2)NC(c2cccs2)C(C(=O)OC)=C1C (stereo not drawn) | -7%[8.59 µM] | ?
COc1cc(Nc2c(C#N)cnc3cc(OCCCN4CCN(C)CC4)c(OC)cc23)c(Cl)cc1Cl | ? | 7.1µM*
Cc1cc2oc(=O)cc(-c3ccccc3)c2c(C)c1-c1ccc(CO)cc1 | 11µM* | -11%
CC(C)C[C@@H](NC(=O)OCC1c2ccccc2-c2ccccc21)C(=O)O | 14% | 9%
Cc1nnc2n1-c1sc(CCc3ccc(CC(C)C)cc3)cc1C(c1ccccc1Cl)=NC2C (stereo not drawn) | 7.9µM* | 14µM*
CC(C)[C@H]1C(=O)N2CCC[C@H]2[C@]2(O)O[C@](NC(=O)[C@@H]3C[C@@H]4c5cccc6[nH]cc(c56)C[C@H]4N(C)C3)(C(C)C)C(=O)N12 | -19% | 7.1µM*
COC(=O)CC=C[C@H](C)[C@@H](NC(=O)C(F)(F)F)c1ccccc1Br | -1%[8.59 µM] | -21%[8.59 µM]
Nc1c2ccccc2nc2ccccc12 | ? | 14µM*
COc1cc2c3cc1Oc1c(OC)c(OC)cc4c1C(Cc1cccc(c1)Oc1ccc(c(O)c1)CC3N(C)CC2)N(C)CC4 (stereo not drawn) | -4% | -5%
[H+].[H+].[Hg+2].[O-]B([O-])[O-].[c-]1ccccc1 | 1µM* | ?
Cc1cc(OCc2cn(CC(=O)c3ccc(O)cc3)nn2)cc(C)c1C | ? | 22%
COc1c2c(cc3c1OCO3)C13C=CC(OC)CC1N(C2)CC3O (stereo not drawn) | 2% | 5%
CC(C)c1c(C(=O)N(C)Cc2cccc3ncccc23)cnn1-c1nccc(-c2ccccc2F)n1 | ? | 8%
COCCOC(=O)C1=C(C)NC(C)=C(C(=O)OC(C)C)[C@@H]1c1cccc([N+](=O)[O-])c1 | -23% | -26%
COc1cc2c(cc1OC)-c1c(O)c(OC)cc3c1[C@H](C2)N(C)CC3 | -8% | 0%
COC(=O)CC=C[C@@H](C)[C@@H](C=NO[C@H](C)CN1CCCc2nc(C)c(C)cc21)N[S+](=O)([O-])c1ccc(C)cc1 | 14%[8.59 µM] | ?
CCN(CC)CCOc1ccccc1OC | -4% | -5%
COc1cccc(-c2c[nH]c3c(NN=Cc4ccncc4)ncnc23)c1 | -65% | ?
CCCCCCCc1cc2ccccc2c2c(C(=O)OC)cc(C(=O)OC)n12 | -12%[8.59 µM] | 25%[8.59 µM]
Cn1c2ccccc2c2c3c(c4c5ccccc5n(CCC#N)c4c21)CNC3=O | 11µM* | ?
Cn1cnnc1Sc1c([N+](=O)[O-])ncn1C | -9% | -3%
CCCCCC(=O)N1C[C@@H](n2cc(C3CC3)nn2)[C@H](O)C[C@H]1c1ccccc1 | 17% | -7%
CC[C@H]1OC(=O)[C@H](C)[C@@H](O[C@H]2C[C@@](C)(OC)[C@@H](O)[C@H](C)O2)[C@H](C)[C@@H](O[C@@H]2O[C@H](C)C[C@H](N(C)C)[C@H]2O)[C@](C)(O)C[C@@H](C)[C@@H]2N[C@@H](COCCOC)O[C@@H]([C@H]2C)[C@]1(C)O | -1% | 7.1µM*
SMILES | LASV entry inh | Marburg entry
O=C(NC(CC1=CCCCC1)c1ccc2c(c1)OCO2)C(F)(F)F (stereo not drawn) | 27%[8.59 µM] | 47%[8.59 µM]
CCCCCCN1CCN(C2CN(CCc3ccccc3)S(=O)(=O)C2)CC1 (stereo not drawn) | -32% | 17%
CN(C)c1ccc(-c2nc(N(C)C)c3ccccc3n2)cc1 | -7% | 11µM*
CCCCCCCC/C=C\CCCCCCCC(=O)N[C@@H](CO)Cc1ccc(O)cc1 | 28µM* | ?
CCCNC(=O)N1C2=NC(C(=O)OC)=C(C(=O)OC)[C@@H]3N(C)c4ccccc4[C@]23C[C@H]1C(=O)OC | -6%[8.59 µM] | 7%[8.59 µM]
CCN1C(=NCc2ccc(OC)cc2)NC(c2ccccc2)C(C(=O)OC)=C1C (stereo not drawn) | 10%[8.59 µM] | -22%[8.59 µM]
CC(CN(C)C)CN1c2ccccc2S(=O)(=O)c2ccccc21 (stereo not drawn) | -5% | ?
COc1ccc(/C=C/C(=O)c2cc(O)ccc2O)cc1 | 0.89µM* | -20%
CCOC(=O)C1OC1C(=O)NC(CC(C)C)C(=O)NCCC(C)C (stereo not drawn) | -3% | 3.5µM*
C[C@H]1CN(c2ccc(Br)cc2)C(=O)[C@H]1CC(=O)Nc1ccc(Br)cc1 | 14% | ?
C=CCN1c2ccccc2[C@]23CCC(=O)N(CCOC)C2=NC(C(=O)OC)=C(C(=O)OC)[C@H]13 | 50%[8.59 µM] | 13%[8.59 µM]
CC1=C2[C@H](O)[C@H]([C@@H](C)C(=O)NCCC(C)C)CC[C@@]2(C)C=CC1=O | 6%[8.59 µM] | 23%[8.59 µM]
CC(=O)O[C@H]1C[C@H](O[C@H]2[C@@H](O)C[C@H](O[C@H]3[C@@H](O)C[C@H](OC4CC[C@@]5(C)[C@H](CC[C@@H]6[C@@H]5CC[C@]5(C)[C@@H](C7=CC(=O)OC7)CC[C@]65O)C4)O[C@@H]3C)O[C@@H]2C)O[C@H](C)[C@H]1O[C@@H]1O[C@H](CO)[C@@H](O)[C@H](O)[C@H]1O (stereo partly drawn) | 25µM* | 5.6µM*
C=C1C2CC[C@@]3(C)C(c4ccoc4)OC(=O)C[C@@]13OC1CC(=O)C(C)(C)C(CC(=O)OC)[C@]12C (stereo partly drawn) | -19% | -8%
CC(C)N1C(=O)[C@@H]2CSCCS(=O)(=O)N2C1=O | 7% | 17%
O=S(=O)(N[C@@H](CO)Cc1ccccc1)c1ccc(Br)cc1F | 10% | 22%
C#CCNc1ccc2c(c1)OC[C@H](C)NS2(=O)=O | . | 8%
CC(C)[C@H](CO)Nc1nc(Nc2cccc(Cl)c2)c2ncn(C(C)C)c2n1 | 28µM* | -11%
CCCCN1CC(COCc2ccccc2)Oc2cccc(Oc3ccc(C)cc3)c2S1(=O)=O (stereo not drawn) | . | -25%
COCCN1C(=O)NC(CCc2ccccc2)C(C(C)=O)=C1C (stereo not drawn) | 11%[8.59 µM] | 5%[8.59 µM]

Assay outcomes deposited in PubChem by National Center for Advancing Translational Sciences (NCATS).
